Structures can show the parent of a compound that is named as a salt.
system: Saccharomyces cerevisiae BY4741 SeMeCo community; assay: z-score of subpopulation abundance vs DMSO median, subpopulation auxotrophic for H; higher = larger share of this subpopulation than in DMSO controls; details: 10 µM; 24 h; SM minimal medium; subpopulation (auxotrophy): H
Protocol: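 Fluorescent four-plasmid SeMeCo (self-establishing metabolically cooperating S. cerevisiae BY4741 community; plasmids pH-mRuby2, pL-mWasabi, pU-eCFP, pM-TagRFP657) was grown 24 h in minimal SM medium with each Selleck FDA-approved drug at 10 µM in 384-well plates. Cells were fixed and imaged by high-content confocal microscopy. For each auxotrophic subpopulation (and the prototroph), a z-score gives the deviation from the DMSO vehicle-control population median.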

Point of comparison: `CC1(C)S[C@@H]2[C@H](NC(=O)[C@H](N)c3ccccc3)C(=O)N2[C@H]1C(=O)OCOC(=O)[C@@H]1N2C(=O)C[C@H]2S(=O)(=O)C1(C)C` [Sultamicillin Tosylate], “z-score of subpopulation abundance” value -0.32. Against it:
- Cn1c([N+](=O)[O-])cnc1COC(N)=O [Ronidazole] — lower, -1.34
- O=C(O)C[C@H](O)C[C@H](O)/C=C/c1c(C2CC2)nc2ccccc2c1-c1ccc(F)cc1 [Pitavastatin Calcium] — higher, 1.86
- CO/N=C(\C(=O)N[C@@H]1C(=O)N2C(C(=O)O)=C(CSC(=O)c3ccco3)CS[C@H]12)c1csc(N)n1 [Ceftiofur HCl] — higher, -0.05
- CCC(=O)NS(=O)(=O)c1ccc(-c2c(-c3ccccc3)noc2C)cc1 [Parecoxib Sodium] — higher, 0.01
- N=C(N)NC(=O)c1nc(Cl)c(N)nc1N [Amiloride HCl] — higher, 0.83
- C(=C\c1ccccc1)/CN1CCN(C(c2ccccc2)c2ccccc2)CC1 [Cinnarizine] — lower, -0.62
- CC/C(=C(\c1ccccc1)c1ccc(OCCN(C)C)cc1)c1ccccc1 [Tamoxifen Citrate] — higher, 1.16
- O=c1ccc2cc(O)c(O)cc2o1 [Esculetin] — higher, 3.92
- Nc1ccc2cc3ccc(N)cc3nc2c1 [Proflavine] — higher, 4.14
- O=C(Nc1cccc(C2=NCCN2)c1)Nc1cccc(C2=NCCN2)c1 [Imidocarb dipropionate] — lower, -0.78
- NC(=O)OCC(COC(N)=O)c1ccccc1 [Felbamate] — lower, -0.6
- CN(Cc1ccc(C(C)(C)C)cc1)Cc1cccc2ccccc12 [Butenafine HCl] — lower, -0.76
- CN(C)c1cc(NC(=O)CNC(C)(C)C)c(O)c2c1CC1CC3C(N(C)C)C(=O)C(C(N)=O)=C(O)C3(O)C(=O)C1=C2O (stereo not given) [Tigecycline] — higher, 0.59
- Cc1c(C(N)=O)cc([N+](=O)[O-])cc1[N+](=O)[O-] [Dinitolmide] — lower, -0.33
- COc1ccc2c3c1O[C@H]1C[C@@H](O)C=C[C@@]31CCN(C)C2 [Galanthamine HBr] — higher, 0.1
- CCCN1CCCC[C@H]1C(=O)Nc1c(C)cccc1C [Ropivacaine HCl] — lower, -0.94
- COc1cccc2c1C(=O)c1c(O)c3c(c(O)c1C2=O)C[C@@](O)(C(=O)CO)C[C@@H]3O[C@H]1C[C@H](N)[C@H](O[C@@H]2CCCCO2)[C@H](C)O1 [Pirarubicin] — lower, -1.05
- C[N+]1(C)[C@@H]2CC[C@H]1C[C@@H](OC(=O)C(O)c1ccccc1)C2 (stereo not given in full) [Homatropine Methylbromide] — lower, -1.04
- CCc1nc(N)nc(N)c1-c1ccc(Cl)cc1 [Pyrimethamine] — lower, -0.47
- CN(C)CCc1c[nH]c2ccc(C[C@H]3COC(=O)N3)cc12 [Zolmitriptan] — lower, -0.77
- COc1ccc2c(c1)c(CC(=O)O)c(C)n2C(=O)c1ccc(Cl)cc1 [Indomethacin] — lower, -0.68
- CC(C(=O)O)c1ccc(C(=O)c2cccs2)cc1 (stereo not given) [Suprofen] — higher, -0.25
- COC1C(O)CC(=O)OC(C)CC=CC=CC(OC2CCC(N(C)C)C(C)O2)C(C)CC(CC=O)C1OC1OC(C)C(OC2CC(C)(O)C(O)C(C)O2)C(N(C)C)C1O (stereo not given) [Spiramycin] — higher, -0.16
- C[C@@H](CN1CC(=O)NC(=O)C1)N1CC(=O)NC(=O)C1 [Dexrazoxane HCl (ICRF-187, ADR-529)] — lower, -0.64
- Nc1ccc(S(=O)(=O)Nc2ccnn2-c2ccccc2)cc1 [Sulfaphenazole] — higher, -0.07
- O=C(c1ccc(F)cc1)C1CCN(CCn2c(=O)[nH]c3ccccc3c2=O)CC1 [Ketanserin] — lower, -0.82
- Cc1ccc(S(=O)(=O)NC(=O)NN2CC3CCCC3C2)cc1 (stereo not given) [Gliclazide] — higher, -0.29
- CO/N=C(\C(=O)N[C@@H]1C(=O)N2C(C(=O)O)=CCS[C@H]12)c1csc(N)n1 [Ceftizoxime] — lower, -0.86
- CCOC(=O)C1=C(COCCN)NC(C)=C(C(=O)OC)[C@@H]1c1ccccc1Cl [Levamlodipine] — higher, 2.66
- CC(C)COc1ccc(CNC(=O)N(Cc2ccc(F)cc2)C2CCN(C)CC2)cc1 [Pimavanserin] — lower, -0.39
- Cc1ccc(Cl)c(Nc2ccccc2C(=O)O)c1Cl [Meclofenamate Sodium] — lower, -0.35
- Fc1ccc(C(c2ccc(F)cc2)N2CCN(C/C=C/c3ccccc3)CC2)cc1 [Flunarizine 2HCl] — higher, 0.98
- CC[C@@]1(O)C(=O)OCc2c1cc1n(c2=O)Cc2cc3c(CN(C)C)c(O)ccc3nc2-1 [Topotecan HCl] — higher, 0.59
- CC1(C)S[C@@H]2[C@H](NC(=O)[C@H](NC(=O)N3CCN(S(C)(=O)=O)C3=O)c3ccccc3)C(=O)N2[C@H]1C(=O)O [Mezlocillin Sodium] — higher, 0.1
- CCN1CCN(c2cc3c(cc2F)c(=O)c(C(=O)O)cn3C2CC2)CC1 [Enrofloxacin] — higher, -0.13
- Cc1nc2n(c(=O)c1CCN1CCC(c3noc4cc(F)ccc34)CC1)CCCC2O (stereo not given) [Paliperidone] — lower, -0.95
- CCCCCCCCN=C(N)NC(N)=NCc1ccc(Cl)c(Cl)c1 [Olanexidine Hydrochloride semihydrate] — higher, 4.73
- C[C@@H]1[C@H](O)[C@@H](C)/C=C/C=C/C=C/C=C/C=C/C=C/C=C/[C@H](O[C@@H]2O[C@H](C)[C@@H](O)[C@H](N)[C@@H]2O)C[C@@H]2O[C@](O)(C[C@@H](O)C[C@@H](O)[C@H](O)CC[C@@H](O)C[C@@H](O)CC(=O)O[C@H]1C)C[C@H](O)[C@H]2C(=O)O [Amphotericin B] — lower, -5.04
- CNCC[C@H](Oc1cccc2ccccc12)c1cccs1 [Duloxetine] — lower, -0.81

— the supplement of paper PMC8975748
